# Assay outcomes deposited in PubChem BioAssay by several laboratories.
# Rows were chosen to be rich in hits. Some 1.8% of all compounds tested hit in one or more screens of this group.
# PriA SSB inh: K. pneumoniae PriA-SSBct interaction inhibition; AlphaScreen SSBct-PriA binding, biotinylated peptide; inhibition, % at 33 µM; 430,000 tested, 0.6% active; AID 1272365; in the data active = inhibition mostly above about 37%, no sharp cut-off; inactive = mostly below about 20%;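 note: plate controls were negative control peptide for no effect and reference peptide for full effect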
# Mtb hypoxia rep: reduces hypoxia-regulated biosensor signal in M. tuberculosis; 300,000 tested, 0.1% active; M. tuberculosis hypoxia-regulated fluorescent reporter, fluorescence; fluorescence inhibition, % (test concentration not listed); AID 1159583; in the data active = fluorescence inhibition mostly above about 23%, no sharp cut-off; inactive = mostly below about 17%
# RN4220 kill: S. aureus RN4220 growth inhibition | OD600, 16 h | inhibition, % (concentration not given with the values) | 330,000 tested, 0.33% active | AID 1259311; in the data active = inhibition above about 85%;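 note: plate controls were untreated cells for no effect and reference antibiotic for full effect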
# ugtP null kill: growth inhibition of S. aureus ugtP deletion strain. 330,000 tested, 0.54% active. S. aureus RN4220 ugtP deletion, OD600 growth, 16 h. growth inhibition, % (concentration not given with the values). AID 1259309; in the data active = growth inhibition above about 68%;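 note: plate controls were untreated wells for no effect and antibiotic for full effect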
# DUSP3 inh: DUSP3 (human) phosphatase inhibition; P51452; recombinant VHR phosphatase, pNPP absorbance; inhibition, % at 13.3 µM; 290,000 tested, 0.52% active; AID 1654; in the data active = inhibition above about 50%
# Target sequence (P51452 whole entry, looked up): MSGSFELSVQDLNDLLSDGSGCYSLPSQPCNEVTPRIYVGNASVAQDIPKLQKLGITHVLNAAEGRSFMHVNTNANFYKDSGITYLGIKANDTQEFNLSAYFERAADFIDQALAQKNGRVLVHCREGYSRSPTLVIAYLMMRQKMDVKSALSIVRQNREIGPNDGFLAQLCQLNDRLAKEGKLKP
# PfHsp40 rescue: compounds rescuing yeast from Plasmodium falciparum HSP40 toxicity; S. cerevisiae expressing PfHsp40, growth rescue, ATP luminescence; growth rescue, % at 12.5 µM; 340,000 tested, 0.68% active; AID 504582; in the data active = growth rescue above about 28%, passing the limit was not always enough;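 note: yeast W303a lacking pdr1 and pdr3 grown in galactose medium; growth measured after three days at 30 °C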
# Starred values were filed as active, the others as inactive; ? = inconclusive; . = not tested or not shown.
SMILES,PriA SSB inh,Mtb hypoxia rep,RN4220 kill,ugtP null kill,DUSP3 inh,PfHsp40 rescue
CC(C)OCCCNc1nc2c(c(=O)n(Cc3ccccc3Cl)c(=O)n2C)n1C,-30.0,.,.,.,.,.
Cc1nc2ccc(NC(=O)Cc3ccc4c(c3)OCCO4)cc2s1,0.5,5.8,-0.1,7.0,-2.5,769.4*
O=C(Nc1nc(-c2ccccn2)cs1)c1ccc(C2SCCCS2)cc1,62.7,.,.,.,.,.
CCOC(=O)c1c(S(=O)(=O)NCCCc2ccco2)c(C)n(C)c1C,-3.8,0.9,1.7,1.0,51.3*,-0.7
CN(C)S(=O)(=O)N1CCC(CSCc2ccco2)CC1,-1.0,.,.,.,.,.
Cc1nc(CN2CC(c3nc(-c4ccco4)no3)C2)cs1,-1.0,.,.,.,.,.
O=C(Nc1nc(-c2ccccn2)cs1)c1ccc(Cl)c(S(=O)(=O)N2CCCC2)c1,60.7,.,.,.,.,.
COc1ccccc1NS(=O)(=O)c1cc(NC(=O)c2sccc2C)ccc1N1CCCC1,7.0,-16.0,5.2,-9.9,52.9*,-0.4
CC(C)CC(=O)NC(=S)Nc1ccc(S(=O)(=O)N2CCN(C)CC2)cc1,-11.6,2.2,2.9,85.9*,-13.0,0.2
CCc1nnc(NS(=O)(=O)c2ccc(NC(=S)NC(=O)c3ccc(F)cc3)cc2)s1,-3.9,7.7,12.3,87.3*,8.3,0.2
COC(=O)C1=C(C)N(c2ccc(C)c(C)c2)/C(=C/c2ccc(O)cc2)C1=O,2.2,1.8,92.8*,91.3*,7.2,-0.6
O=C(NCc1ccc(F)cc1)C1CCCN1C(=O)Nc1ccccc1 (configuration not stated),-11.7,7.8,-3.6,-2.2,59.1*,-0.7
CC[C@@H](C)[C@@H]1CN([C@@H](CN2CCC[C@H]2CN2C(N)=NC[C@H]2C(C)C)C(C)C)C(=N)N1CCCC1CCCC1,-5.7,.,94.0*,99.7*,.,1.8
O=C(O)c1ccccc1NS(=O)(=O)c1ccc(N/N=C/c2ccc(O)c(O)c2)c([N+](=O)[O-])c1,.,.,.,.,.,7.1
Cc1nnc(SCC2=C(C(=O)O)N3C(=O)C(NC(=O)Cn4nc(C(F)F)cc4C)C3SC2)s1 (configuration not stated),-3.6,.,100.1*,100.8*,11.9,-1.4
O=C(NN=Cc1c(O)ccc2ccccc12)c1cccc(C(F)(F)F)c1,-26.8,8.4,54.1,99.9*,.,.
COc1cccc(CNC(=O)C2CCC(CNS(=O)(=O)c3cccc4cccnc34)CC2)c1 (configuration not stated),-3.8,-7.2,0.1,5.9,55.5*,-0.3
O=C1NC(c2ccccn2)Nc2sc3c(c21)CCC3 (configuration not stated),81.0*,-0.6,2.6,-6.3,18.8,1.0
O=[N+]([O-])c1c(C(Cl)Cl)nn(-c2ccccc2)c1N1CCCC1,50.4*,19.7,7.0,30.5,9.6,?
COc1ccccc1N1CCN(C(=O)Cc2csc3nc(-c4ccccc4)cn23)CC1,4.0,.,.,.,.,.
CN1CCN(NC(=O)CSc2cccc3cccnc23)CC1,91.0*,.,.,.,.,.
COc1ccccc1-c1cn[nH]c1-c1ccc(OCc2ccccc2)cc1O,2.9,.,.,.,31.0,213.7*
COc1ccc(N2CCN(c3oc(-c4ccco4)nc3C#N)CC2)cc1,14.9,3.7,-0.8,0.5,36.1,0.4
COc1ccc(OCc2nc(C#N)c(N3CCCC3)o2)cc1,79.7*,.,.,.,.,.
Cc1ccc(-c2cc(CC(=O)NCCCn3ccnc3)no2)cc1,24.0,.,.,.,.,.
SMILES,PriA SSB inh,Mtb hypoxia rep,RN4220 kill,ugtP null kill,DUSP3 inh,PfHsp40 rescue
CN(C)S(=O)(=O)c1ccc(C(=O)NCC#CCOc2cccc(C(F)(F)F)c2)cc1,-18.0,.,.,.,.,.
O=C(NCC1(c2cccs2)CCOCC1)c1cc2ccccc2[nH]1,5.0,.,.,.,.,.
Cc1ccc(-c2csc(NC(=O)c3ccc(C)c(S(=O)(=O)N4CCOCC4)c3)n2)cc1,32.2,.,.,.,.,.
COc1cc(Cl)c(C)cc1NC(=O)c1n[nH]nc1-c1ccccc1,-20.0,.,.,.,.,.
CC(=NNc1nc(-c2cc(C)ccc2C)cs1)c1cc2c(ccc3ccccc32)oc1=O,-9.1,-1.9,6.2,-7.3,.,.
COc1cccc(Oc2cn[nH]c2-c2ccc(OC)cc2O)c1,-6.8,.,-9.8,7.6,18.2,0.6
CC(C)c1ccc(NC2CCCN(C(=O)CCN3CCOCC3)C2)cc1 (configuration not stated),11.7,4.2,1.2,7.9,51.3*,-0.5
COc1cc(C(=O)NN=Cc2ccc3c(c2)c2ccccc2n3C)ccc1O,0.7,12.9,90.7*,85.8*,.,.
